Our source for the outcome and Potency values is PubChem BioAssay (Tox21).

Structures are written as SMILES. Values joined by “and” are separate entries in the source; they are usually repeats but may differ in a detail not shown here. Equal entries are not always repeated. Inconclusive results are not listed. The source holds several records for some structures; these can differ, active in one and inactive in another. Active and inactive are the calls of the source. Unless noted, calls come from the whole dose curve; as a rule, active = well fitted curve in the direction sought with a large enough effect in the repeat runs; inconclusive = weak or mixed curves; inactive = no such curve, though single readings can be large; an effect the other way counts as inactive or inconclusive.

Test [1] in a line: qHTS assay to identify small molecule antagonists of the estrogen receptor alpha (ER-alpha) signaling pathway using the BG1 cell line in the presence of 0.1 nM 17-beta-estradiol - cell viability counter screen (AID 1259241). Note: nearly all actives have a fitted effect of over 40% in size. A digest of the protocol: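 Cells were plated and left 24 hr, compounds in DMSO were pinned in, 17beta-estradiol was added to 0.1 nM final, and after 22 hr CellTiter-Fluor reagent was added for 30 min before fluorescence was read.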

Test [2] addresses Estrogen receptor (Homo sapiens) (UniProt P03372). In words: qHTS assay to identify small molecule antagonists of the estrogen receptor alpha (ER-alpha) signaling pathway using the BG1 cell line in the presence of 0.1 nM 17-beta-estradiol (AID 1259244). Note: nearly all actives have a fitted effect of over 50% in size. A digest of the protocol:
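VM7Luc4E2 cells (endogenous full-length ER-alpha, 4×ERE-luciferase), kept 5 days in phenol red-free, charcoal-stripped FBS medium; 4,000 cells/well. Compounds added with 0.1 nM (final) 17beta-estradiol, 22 hr at 37C; luminescence read with ONE-Glo after 30 min.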
In general terms: In qHTS, concentration-response curves come from the screen itself.

A short description of test [3]: qHTS assay to identify small molecule HDAC inhibitors (AID 1259364). Note: top concentration of the series differs between compounds; nearly all actives have a fitted effect of over 45% in size. A digest of the protocol: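 Wild-type HCT-116 cells, plated overnight at 37 C, exposed to compounds 2 hr at 37 C; luminogenic HDAC-Glo substrate then added 30 min at room temperature. Luminescence reports relative endogenous class I/II HDAC activity.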
Test [4] can be described thus: qHTS assay to identify small molecule HDAC inhibitors - cell viability counter screen (AID 1259365). Note: series mostly up to about 92 µM; nearly all actives have a fitted effect of over 50% in size. A digest of the protocol:
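Counter screen in wild-type HCT-116 cells: compounds dissolved in DMSO are pin-transferred onto overnight-plated cells and left 2hr at 37C. ATP-based CellTiter-Glo luminescence then measures viable cells.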

A short description of test [5]: qHTS assay to identify small molecule agonists of the sonic hedgehog signaling (Shh) pathway - cell viability counter screen (AID 1259366). Note: nearly all actives have a fitted effect of over 50% in size. Note: potency is the fitted concentration of half-maximal effect. A digest of the protocol: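 Cells are plated at 2,000 per well and left 4hr at 37C, 5% CO2 before compound addition. After 23hr of treatment, CellTiter-Fluor reagent is added for 1hr at 37C and fluorescence is measured.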
Test [6] in a line: qHTS assay to identify small molecule antagonists of the sonic hedgehog signaling (Shh) pathway - cell viability counter screen (AID 1259367). Note: nearly all actives have a fitted effect of over 55% in size. A digest of the protocol: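 NIH/3T3-derived Gli1-Luc reporter cells (2,000 per well) rested 4 hr at 37 C, then received DMSO compounds plus conditioned medium. After 23 hr of treatment, CellTiter-Fluor was added for 1 hr at 37C and fluorescence read.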

Test [7] can be described thus: qHTS assay to identify small molecule agonists of the sonic hedgehog signaling (Shh) pathway (AID 1259368; calls by dose curve;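 note: NIH/3T3-derived 3T3Gli1-Luc cells carrying a stable Gli1-driven firefly luciferase reporter; series mostly up to about 92 µM; nearly all actives have a fitted effect of over 15% in size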). A digest of the protocol: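 NIH/3T3-derived 3T3Gli1-Luc cells with stably integrated Gli1-driven firefly luciferase, 2,000 cells/well, compounds added after 4 hr. Incubated 24 hr at 37C, 5% CO2; luminescence read after 30 min with luciferase reagent at room temperature.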

Test [8] can be described thus: qHTS assay to identify small molecule antagonists of the sonic hedgehog signaling (Shh) pathway (AID 1259369; calls by dose curve; note: nearly all actives have a fitted effect of over 45% in size). A digest of the protocol:
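NIH/3T3-derived Gli1-Luc reporter cells plated 4 h, dosed with compound, then stimulated with conditioned medium for 24 h at 37 C. Firefly luciferase luminescence read after 30 min with detection reagent at room temperature.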

Test [9] has as its target Estrogen receptor beta (Homo sapiens) (UniProt Q92731). The test is described as follows: qHTS assay to identify small molecule agonists of the estrogen receptor beta (ER-beta) signaling pathway (AID 1259377; active = well fitted activation curve with a large enough effect in the signal ratio in the repeat runs, not every such curve was filed as active; the % refers to the signal ratio). A digest of the protocol: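 Agonist mode cell assay in GripTite HEK293T cells expressing an ER-beta fusion that drives beta-lactamase from an Upstream Activator Sequence; 16 hr compound exposure at 37C, then 2 h LiveBLAzer B/G FRET substrate at room temperature, fluorescence read-out.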

For test [10] the target is unchanged. In words: qHTS assay to identify small molecule antagonists of the estrogen receptor beta (ER-beta) signaling pathway (AID 1259378; active = well fitted inhibition curve with a large enough effect in the signal ratio in the repeat runs, not every such curve was filed as active; the % refers to the signal ratio). A digest of the protocol: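 ER-beta-UAS-bla HEK293T (GripTite) cells in 2% charcoal-stripped FBS medium were preincubated 6 hr at 37C, dosed with compound, then stimulated with 1 nM E2 (final) for 16 hr; beta-lactamase reporter read by B/G FRET fluorescence after 2 hr substrate loading.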

Test [11] in a line: qHTS assay to identify small molecule agonists of the androgen receptor (AR) signaling pathway in the presence of an antagonist - cell viability counter screen (AID 1259379).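 Note: MDA-kb2 human breast cancer cells carrying an MMTV luciferase reporter; series mostly up to about 92 µM; nearly all actives have a fitted effect of over 25% in size.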 A digest of the protocol: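 MDA-kb2 cells (MMTV-luciferase, AR/GR), 3,000/well, 5 h attachment, then 3.0 µM nilutamide (final) and compounds at 15 concentrations. Viability by CellTiter-Fluor fluorescence after 16 h at 37 °C, 0% CO2, in the reporter wells.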

Test [12] is described as follows: qHTS assay to identify small molecule agonists of the estrogen receptor beta (ER-beta) signaling pathway - cell viability counter screen (AID 1259380). Note: nearly all actives have a fitted effect of over 30% in size. A digest of the protocol: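 ER-beta-UAS-bla HEK293T cells in medium with 2% charcoal-stripped FBS, pre-incubated 6 hr, then treated 16 hr at 37C. Cytotoxicity read in the same wells by CellTiter-Glo luminescence after 30 min at room temperature.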

Test [13] in a line: qHTS assay to identify small molecule antagonists of the estrogen receptor beta (ER-beta) signaling pathway - cell viability counter screen (AID 1259382). Note: series mostly up to about 92 µM; nearly all actives have a fitted effect of over 55% in size. A digest of the protocol:
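ER-beta-UAS-bla HEK293T cells in 2% charcoal-stripped FBS medium, treated with compound plus 1 nM 17-beta-estradiol for 16 h at 37C. Viability read by CellTiter-Glo luminescence after 30 min at room temperature in the same wells.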

Test [14] deals with Estrogen receptor (Homo sapiens) (UniProt P03372). The test is described as follows: qHTS assay to identify small molecule agonists of the estrogen receptor alpha (ER-alpha) signaling pathway in the presence of an antagonist (AID 1259383; calls by dose curve; note: top concentration of the series differs between compounds; nearly all actives have a fitted effect of over 15% in size). A digest of the protocol:
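VM7Luc4E2 cells express endogenous full-length ER-alpha with an ERE-luciferase reporter and were hormone-deprived for 5 days. Compounds at 15 concentrations were added with 10.0nM ICI-182,780 for 22hr at 37C. Luminescence was read with ONE-Glo.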

The nature of test [15]: qHTS assay to identify small molecule agonists or antagonists of the thyroid stimulating hormone receptor (TSHR) signaling pathway - wild type cell line counter screen (AID 1259384; calls by dose curve). A digest of the protocol: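 Wild-type HEK293 cells were plated 18 h at 37 C/5% CO2, pin-dosed with compound plus Ro20-1724 medium, held 30 min at room temperature, then given cAMP-d2 and anti-cAMP-cryptate; fluorescence was read after 1 h. Fifteen concentrations, triplicate.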

Test [16] deals with Thyrotropin receptor (Homo sapiens) (UniProt P16473). In words: qHTS assay to identify small molecule antagonists of the thyroid stimulating hormone receptor (TSHR) signaling pathway (AID 1259385; calls by dose curve; note: nearly all actives have a fitted effect of over 20% in size). A digest of the protocol: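 TSHR-HEK293 cells were plated and held 18 h at 37C/5% CO2, then given compound plus Ro20-1724 and stimulated with TSH at 1.5 ng/mL final. After 30 min at room temperature, cAMP was detected with cAMP-d2/anti-cAMP-cryptate (1 h) by fluorescence.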

Test [17] is described as follows: qHTS assay to identify small molecule agonists of the estrogen receptor alpha (ER-alpha) signaling pathway in the presence of an antagonist - cell viability counter screen (AID 1259386).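 Note: series mostly up to about 92 µM; cells exposed to compounds for 22 h at 37 °C before the viability read; nearly all actives have a fitted effect of over 30% in size.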 A digest of the protocol: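 Cell viability in VM7Luc4E2 cells (endogenous full-length ER-alpha) measured by CellTiter-Fluor fluorescence in the same wells as the luciferase screen. Cells pre-cultured 5 days in charcoal-stripped serum, then treated 22 h with compounds at 15 concentrations plus 10.0nM ICI-182,780.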

Test [18] can be described thus: qHTS assay to identify small molecule phospholipidosis (PLD) inducers (AID 1259344; active = well fitted curve in the direction sought with a large enough effect; an effect the other way counts as inactive or inconclusive). A digest of the protocol: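 HepG2 cells on collagen I, attached 4 h at 37 C, were co-treated with compound and LipidTOX Red dye for 24 h at 37 C, then fixed with paraformaldehyde plus Hoechst 33342 and imaged by high-content microscopy for phospholipid accumulation.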
A short description of test [19]: qHTS assay to identify small molecule antagonists of the androgen receptor (AR) signaling pathway using the MDA cell line in the presence of 0.5 nM R1881 - cell viability counter screen (AID 1259242). Note: nearly all actives have a fitted effect of over 45% in size. A digest of the protocol:
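MDA-kb2 cells (MMTV-luciferase, AR/GR responsive) were treated with compounds plus 0.5 nM R1881 (final) for 16 hr at 37C, 0% CO2. Viability was then read in the same wells as live-cell protease fluorescence (CellTiter-Fluor, 30 min).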

In test [20] the target is Androgen receptor (Homo sapiens) (UniProt P10275). The test is described as follows: qHTS assay to identify small molecule antagonists of the androgen receptor (AR) signaling pathway using the MDA cell line in the presence of 0.5 nM R1881 (AID 1259243). Note: nearly all actives have a fitted effect of over 50% in size. Note: potency is the fitted concentration of half-maximal effect. A digest of the protocol:
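MDA-kb2 cells (MMTV-luciferase, responsive to AR and GR) at 3,000/well, rested 5 h at 37C, 0% CO2, then given compounds plus 0.5 nM R1881 (final) for 16 hr. Luciferase read with ONE-Glo after 30 min at room temperature.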

Chain of Thyrotropin receptor (Homo sapiens) (P16473 whole entry, looked up): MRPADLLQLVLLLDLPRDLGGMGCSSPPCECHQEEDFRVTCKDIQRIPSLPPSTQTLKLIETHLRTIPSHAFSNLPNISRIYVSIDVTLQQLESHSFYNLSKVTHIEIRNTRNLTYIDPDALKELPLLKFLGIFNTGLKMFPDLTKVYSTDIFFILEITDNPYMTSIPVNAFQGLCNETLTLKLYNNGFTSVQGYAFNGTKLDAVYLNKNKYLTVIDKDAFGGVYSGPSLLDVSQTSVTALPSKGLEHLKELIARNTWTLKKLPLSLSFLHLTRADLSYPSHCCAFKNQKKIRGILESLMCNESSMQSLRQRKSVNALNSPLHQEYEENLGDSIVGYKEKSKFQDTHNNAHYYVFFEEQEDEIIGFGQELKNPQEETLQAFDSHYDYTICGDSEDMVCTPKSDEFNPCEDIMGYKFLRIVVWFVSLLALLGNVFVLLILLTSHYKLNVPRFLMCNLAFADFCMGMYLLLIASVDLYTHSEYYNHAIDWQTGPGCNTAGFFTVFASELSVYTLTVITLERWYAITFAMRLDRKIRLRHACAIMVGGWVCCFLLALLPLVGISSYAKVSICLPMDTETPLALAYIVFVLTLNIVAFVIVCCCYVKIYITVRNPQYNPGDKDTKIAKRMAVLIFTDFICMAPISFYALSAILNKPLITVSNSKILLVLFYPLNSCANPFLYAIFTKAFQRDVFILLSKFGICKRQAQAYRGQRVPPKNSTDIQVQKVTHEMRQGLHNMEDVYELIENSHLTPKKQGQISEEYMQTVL
Chain of Estrogen receptor (Homo sapiens) (P03372 whole entry, looked up): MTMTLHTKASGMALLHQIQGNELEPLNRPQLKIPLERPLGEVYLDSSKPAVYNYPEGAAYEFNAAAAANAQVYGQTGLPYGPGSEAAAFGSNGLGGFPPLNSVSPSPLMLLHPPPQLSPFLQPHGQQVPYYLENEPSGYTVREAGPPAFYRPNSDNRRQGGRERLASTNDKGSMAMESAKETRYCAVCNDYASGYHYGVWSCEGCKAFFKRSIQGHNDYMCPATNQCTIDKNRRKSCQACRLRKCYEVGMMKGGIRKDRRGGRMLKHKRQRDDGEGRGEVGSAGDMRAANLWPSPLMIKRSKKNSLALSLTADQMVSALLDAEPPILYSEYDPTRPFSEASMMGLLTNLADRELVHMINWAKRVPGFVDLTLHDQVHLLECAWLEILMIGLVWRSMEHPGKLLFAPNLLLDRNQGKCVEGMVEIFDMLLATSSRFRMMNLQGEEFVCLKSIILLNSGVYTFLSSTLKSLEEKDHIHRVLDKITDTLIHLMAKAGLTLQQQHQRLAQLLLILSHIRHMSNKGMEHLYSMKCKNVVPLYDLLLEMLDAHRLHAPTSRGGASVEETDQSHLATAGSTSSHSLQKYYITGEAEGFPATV
Chain of Estrogen receptor beta (Homo sapiens) (Q92731 whole entry, looked up, the tested form may be a part): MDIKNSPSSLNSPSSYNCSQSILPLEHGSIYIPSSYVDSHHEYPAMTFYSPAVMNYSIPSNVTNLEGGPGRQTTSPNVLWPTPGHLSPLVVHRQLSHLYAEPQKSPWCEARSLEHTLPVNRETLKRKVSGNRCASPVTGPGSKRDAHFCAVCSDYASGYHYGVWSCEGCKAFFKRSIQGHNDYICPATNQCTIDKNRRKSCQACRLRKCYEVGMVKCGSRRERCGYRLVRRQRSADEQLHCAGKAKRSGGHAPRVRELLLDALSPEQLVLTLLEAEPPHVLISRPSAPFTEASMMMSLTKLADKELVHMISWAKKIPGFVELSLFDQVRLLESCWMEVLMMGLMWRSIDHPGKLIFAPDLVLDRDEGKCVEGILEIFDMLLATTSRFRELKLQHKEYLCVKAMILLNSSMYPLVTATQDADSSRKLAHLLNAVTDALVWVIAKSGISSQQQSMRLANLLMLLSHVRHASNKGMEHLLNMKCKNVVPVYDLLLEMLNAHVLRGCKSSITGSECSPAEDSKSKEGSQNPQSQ
Chain of Androgen receptor (Homo sapiens) (P10275 whole entry, looked up): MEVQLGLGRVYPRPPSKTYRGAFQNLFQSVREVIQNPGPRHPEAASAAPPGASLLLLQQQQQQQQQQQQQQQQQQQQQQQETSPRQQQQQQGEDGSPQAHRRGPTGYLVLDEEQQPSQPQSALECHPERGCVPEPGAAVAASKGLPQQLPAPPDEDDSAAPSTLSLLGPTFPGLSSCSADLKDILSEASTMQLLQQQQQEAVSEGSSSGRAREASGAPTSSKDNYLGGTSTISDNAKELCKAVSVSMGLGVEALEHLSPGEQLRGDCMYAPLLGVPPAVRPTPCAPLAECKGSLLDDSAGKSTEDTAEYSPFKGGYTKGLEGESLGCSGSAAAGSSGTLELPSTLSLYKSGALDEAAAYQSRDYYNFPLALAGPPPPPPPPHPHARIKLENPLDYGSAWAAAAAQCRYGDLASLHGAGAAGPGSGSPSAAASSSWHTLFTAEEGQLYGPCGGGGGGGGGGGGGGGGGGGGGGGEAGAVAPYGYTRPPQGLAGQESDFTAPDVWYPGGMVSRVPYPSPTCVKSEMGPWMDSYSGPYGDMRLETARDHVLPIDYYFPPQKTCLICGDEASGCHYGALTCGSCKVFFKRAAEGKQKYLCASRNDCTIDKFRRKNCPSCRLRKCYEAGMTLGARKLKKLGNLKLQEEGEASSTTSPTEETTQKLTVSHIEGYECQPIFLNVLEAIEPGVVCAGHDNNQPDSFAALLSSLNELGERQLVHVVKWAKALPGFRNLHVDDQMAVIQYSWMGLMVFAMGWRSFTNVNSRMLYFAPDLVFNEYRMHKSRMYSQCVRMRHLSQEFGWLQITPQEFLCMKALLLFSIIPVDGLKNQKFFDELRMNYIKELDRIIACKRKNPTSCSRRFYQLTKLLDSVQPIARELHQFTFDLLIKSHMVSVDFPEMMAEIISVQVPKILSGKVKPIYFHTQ

As to `CCCCCCCCCCCCCCCCC`, the outcome in [1], in test [2], in [4], in [7], in test [9] and in test [10] was inactive. Moreover, the result in [15] was inactive. Also, the Potency result in test [3], in test [5], in [6], in test [8], in [11] and in test [12] was “inactive” each time. Further, the Potency result in [13], in test [14], in test [16] and in [17] was “inactive” each time.
In the case of `O=c1[nH]c(=O)n([C@H]2C[C@H](O)[C@@H](CO)O2)cc1I`, the result in test [1], in test [4], in test [7], in test [9], in test [10] and in test [15] was inactive. Besides, the Potency entry in test [18], in test [5], in test [6], in [8], in [11] and in test [12] was “inactive” throughout. The Potency entry in [13], in test [16] and in test [17] was “inactive” each time.
Take `CCOC(=O)Nc1ccc(NCc2ccc(F)cc2)nc1N`: the outcome in test [1], in [2], in [4], in test [7], in test [9] and in test [10] was inactive. The Potency result in test [18], in test [3], in test [5], in test [6], in test [8] and in test [11] was “inactive” in each case. Besides, the Potency result in test [12], in test [13], in test [16] and in test [17] was “inactive” throughout.
Turning to `CCOc1ccc(C(=O)OCCN(CC)CC)cc1`, the Potency result in test [19], in [20], in test [18], in [3], in test [5] and in test [6] was “inactive” throughout. Moreover, the Potency result in [8], in test [11], in test [12], in test [13], in test [16] and in test [17] was “inactive” in each case. The outcome in test [4], in test [7], in test [9], in test [10] and in test [15] was inactive.
With `O=[N+]([O-])c1ccc(F)cc1F`, the outcome in test [1], in [2], in test [4], in test [7], in [9] and in test [10] was inactive. The Potency entry in test [3], in [5], in test [6], in test [8], in [11] and in test [12] was “inactive” in each case. Moreover, the Potency entry in [13], in test [14] and in [17] was “inactive” in each case.
Turning to `CC(=O)OCC(CCn1cnc2cnc(N)nc21)COC(C)=O`, the Potency entry in test [19], in [20], in test [3], in [5], in [6] and in test [8] was “inactive” each time. For the same compound, the Potency result in [11], in test [12], in test [13], in [14], in test [16] and in [17] was “inactive” each time. Moreover, the result in test [2], in test [4], in test [7], in [9], in test [10] and in test [15] was inactive.
With `Nc1cc(=O)[nH]c(N)n1`, the result in [1], in test [2], in test [4], in test [9], in [10] and in [15] was inactive. The Potency entry in test [3], in [5], in test [6], in test [8], in test [11] and in test [12] was “inactive” throughout. Further, the Potency entry in test [13], in test [16] and in test [17] was “inactive” throughout.
Consider `CC(C)(c1ccc(O)cc1)c1ccc(O)cc1`, for which the Potency entry in [19], in [3], in test [11], in [13], in test [16] and in [17] was “inactive” in each case. Besides, the Potency in [20] was 9.58 µM (active) and 6.98 µM (active); in test [5] it was “inactive and 12.4 µM (active)”. Besides, the outcome in [4], in test [7] and in test [15] was inactive.
